Assay results published in PubChem BioAssay AID1159580 (chemical genetic matrix, 2015).
“And” between values parts separate entries of the source, which are not always exact repeats. Equal entries are not always repeated. Out of some 5,500 compounds screened, about 2,000 (36%) were called active. Not shown: some 18% with an inconclusive outcome. Rule as the data show it: active = normalized growth mostly below about 0.91 (no sharp cut-off); inconclusive = no clear call, values can overlap the other calls; inactive = mostly above about 0.92. The list shows a part of the results.

Assay: chemical genetic growth profiling, strain panel (AID 1159580);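 also: tested at 20 µM; growth read once vehicle control cultures reached saturation at 30 °C; 1 = growth at the plate median or of vehicle wells; lower values mean less growth of the strain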
Conditions: S. cerevisiae deletion strains, growth OD

Measured: normalized growth

Cc1ccc2c(c1)CC[C@H]1CC(=O)CC[C@]21C
inactive: locus YAL013W, strain DEP1, active compounds read low 1.01 | locus YAL021C, strain ccr4, active compounds read low 0.991 | locus YAL026C, strain drs2, active compounds read low 1.01 | locus YAL030W, strain snc1, active compounds read low 1.01 | locus YBL061C, strain skt5, active compounds read low 1 | locus YBR009C, strain hhf1, active compounds read low 1 | locus YBR021W, strain FUR4, active compounds read low 0.971 | locus YBR023C, strain chs3, active compounds read low 0.998 | locus YBR171W, strain sec66, active compounds read low 0.992 | locus YBR229C, strain ROT2, active compounds read low 0.997 | locus YBR231C, strain swc5, active compounds read low 1.01 | locus YBR279W, strain paf1, active compounds read low 1.01 | locus YCL011C, strain gbp2, active compounds read low 0.995 | locus YCL016C, strain dcc1, active compounds read low 1.01 | locus YCL029C, strain bik1, active compounds read low 0.991 | locus YCL069W, strain vba3, active compounds read low 0.995 | locus YCR088W, strain abp1, active compounds read low 0.998 | locus YDL005C, strain med2, active compounds read low 1.01 | locus YDL035C, strain GPR1, active compounds read low 0.973 | locus YDL040C, strain nat1, active compounds read low 1 | locus YDL074C, strain BRE1, active compounds read low 0.971 | locus YDL101C, strain DUN1, active compounds read low 1.01 | locus YDL134C, strain PPH21, active compounds read low 1 | locus YDL185W, strain tfp1, active compounds read low 0.983 | locus YDL192W, strain arf1, active compounds read low 0.974 | locus YDR001C, strain nth1, active compounds read low 0.998 | locus YDR069C, strain doa4, active compounds read low 1.01 | locus YDR101C, strain arx1, active compounds read low 0.97 | locus YDR137W, strain rgp1, active compounds read low 0.956 | locus YDR150W, strain NUM1, active compounds read low 1 | locus YDR159W, strain sac3, active compounds read low 1.01 | locus YDR162C, strain NBP2, active compounds read low 0.974 | locus YDR195W, strain ref2 1.05 | locus YDR297W, strain sur2, active compounds read low 0.991 | locus YDR318W, strain mcm21, active compounds read low 0.972 | locus YDR334W, strain swr1, active compounds read low 1.01 | locus YDR335W, strain msn5, active compounds read low 1 | locus YDR388W, active compounds read low 0.979 | locus YDR392W, strain spt3, active compounds read low 0.983 | locus YDR502C, strain sam2, active compounds read low 0.968 | locus YEL003W, strain gim4, active compounds read low 0.991 | locus YEL037C, strain rad23, active compounds read low 1.01 | locus YEL061C, strain CIN8 (second series), active compounds read low 0.993 | locus YEL061C, strain CIN8, active compounds read low 1 | locus YER015W, strain faa2, active compounds read low 1.01 | locus YER016W, strain bim1, active compounds read low 1 | locus YER110C, active compounds read low 0.966 | locus YER111C, strain swi4, active compounds read low 0.991 | locus YER155C, strain BEM2 (second series), active compounds read low 0.978 | locus YER155C, strain BEM2, active compounds read low 0.997 | locus YER167W, strain BCK2, active compounds read low 0.991 | locus YFR010W, strain ubp6, active compounds read low 1.01 | locus YGL078C, strain dbp3, active compounds read low 0.989 | locus YGL086W, strain mad1, active compounds read low 0.981 | locus YGL167C, strain pmr1, active compounds read low 0.998 | locus YGL173C, strain kem1, active compounds read low 0.982 | locus YGL227W, strain vid30, active compounds read low 1 | locus YGL240W, strain doc1, active compounds read low 0.987 | locus YGL248W, strain PDE1, active compounds read low 0.993 | locus YGL253W, strain hxk2, active compounds read low 1 | locus YGR078C, strain PAC10, active compounds read low 0.982 | locus YGR135W, strain pre9, active compounds read low 0.959 | locus YGR229C, strain SMI1, active compounds read low 1.01 | locus YGR252W, strain gcn5, active compounds read low 0.881 | locus YHR013C, strain ard1, active compounds read low 1.02 | locus YHR027C, strain rpn1, active compounds read low 1.01 | locus YHR030C, strain SLT2, active compounds read low 0.996 and 0.98 | locus YHR079C, strain IRE1 (second series), active compounds read low 0.969 | locus YHR079C, strain IRE1, active compounds read low 0.973 | locus YHR094C, strain hxt1, active compounds read low 0.995 | locus YHR129C, strain ARP1, active compounds read low 0.996 | locus YHR142W, strain chs7, active compounds read low 0.985 | locus YHR200W, strain rpn10, active compounds read low 0.979 | locus YIL066C, strain RNR3, active compounds read low 0.993 | locus YIL073C, strain SPO22, active compounds read low 0.965 | locus YIL125W, strain kgd1, active compounds read low 0.999 | locus YIR030C, strain dcg1, active compounds read low 0.974 | locus YJL092W, strain hpr5, active compounds read low 1 | locus YJL095W, strain BCK1 (second series), active compounds read low 1.01 | locus YJL095W, strain BCK1, active compounds read low 0.967 and 0.983 | locus YJL115W, strain asf1, active compounds read low 1.01 | locus YJL129C, strain trk1, active compounds read low 1 | locus YJL134W, strain LCB3, active compounds read low 0.997 | locus YJL154C, strain vps35, active compounds read low 0.993 | locus YJL164C, strain tpk1, active compounds read low 0.992 | locus YJL166W, strain qcr8, active compounds read low 0.995 | locus YJL168C, strain set2, active compounds read low 0.971 | locus YJL187C, strain SWE1 (second series), active compounds read low 1.01 | locus YJR043C, strain POL32, active compounds read low 0.967 | locus YJR066W, strain TOR1, active compounds read low 0.897 | locus YJR075W, strain HOC1, active compounds read low 1
